Test [1] in a line: qHTS assay for small molecule agonists of the p53 signaling pathway (AID 651631; calls by dose curve; note: nearly all actives have a fitted effect of over 15% in size). Put shortly:
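Stably transfected HCT-116 cells (beta-lactamase behind p53 response elements) get compounds after a 5 h settling period; 16 h later at 37 °C, FRET substrate is loaded and fluorescence read after 2 h.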
(qHTS replaces the single test concentration by a dilution series.)

Test [2] in a line: qHTS assay for small molecules that induce genotoxicity in human embryonic kidney cells expressing luciferase-tagged ATAD5 (AID 651632). Note: nearly all actives have a fitted effect of over 15% in size. Note: potency is the fitted concentration of half-maximal effect. The procedure, abridged:
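Cells were seeded at 2,000 per well, dosed with compound, and incubated 16 hr at 37C in 5% CO2. Luciferase activity was then quantified after a 30 min room-temperature incubation with Amplite.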

A short description of test [3]: qHTS assay for small molecule agonists of the p53 signaling pathway - cell viability (AID 651633; calls by dose curve;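 note: p53RE-bla HCT reporter cells with a stable beta-lactamase p53 reporter; series mostly up to about 83 µM; nearly all actives have a fitted effect of over 30% in size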). The procedure, abridged:
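Viability counter-read: CellTiter-Glo luminescence (30 min, room temperature) in the same p53RE-bla plates. These plates had been exposed to compounds for 16 h at 37 C.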

Test [4] is described as follows: qHTS assay for small molecules that induce genotoxicity in human embryonic kidney cells expressing luciferase-tagged ATAD5 - cell viability (AID 651634; calls by dose curve; note: nearly all actives have a fitted effect of over 25% in size). The procedure, abridged: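 Cells (HEK293T, luciferase-tagged ATAD5) are seeded at 2,000 per well, dosed with compound or DMSO vehicle, and incubated 15.5 hr at 37C and 5% CO2. CellTiter-Fluor is added for 30 min before fluorescence is measured.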

Test [5] in a line: qHTS assay for small molecule disruptors of the mitochondrial membrane potential - cell viability (AID 720634; calls by dose curve;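 note: human HepG2 liver cancer cells; series mostly up to about 83 µM; nearly all actives have a fitted effect of over 20% in size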). The procedure, abridged:
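Cytotoxicity was measured by ATP quantitation in HepG2 wells that had first been treated with compound for 1 hr and stained with m-MPI dye; CellTiter-Glo incubation was 30 min at room temperature.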

The nature of test [6]: qHTS assay for small molecule disruptors of the mitochondrial membrane potential (AID 720635). Note: potency is the fitted concentration of half-maximal effect. The procedure, abridged: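 Mitochondrial membrane potential tracked with Mito-MPS dye, red aggregates (ex 540/em 590 nm) against green monomers (ex 490/em 535 nm). Compound treatment 1 hr at 37C, dye 30 min in HepG2.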
A short description of test [7]: qHTS assay to test for compound auto fluorescence at 590 nm (red) in HepG2 cells (AID 720674). The procedure, abridged:
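Red autofluorescence (Ex/Em 540/590 nm, Rose Bengal sodium equivalents) was measured in HepG2 cells, 2,000 per well in MEM plus 10% FBS, plated overnight at 37 C. Readings were taken 1 hr after adding 23 nL compound or DMSO, at 37 C and 5% CO2.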

A short description of test [8]: qHTS assay to test for compound auto fluorescence at 535 nm (green) in HepG2 cells (AID 720675).
Test [9] is described as follows: qHTS assay to test for compound auto fluorescence at 460 nm (blue) in HEK293 cells (AID 720678). Put shortly: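 Auto fluorescence in the blue band was quantified as triamterene equivalency. HEK293 cells were seeded at 2,000/well, dosed after a 4-5 hr attachment, and kept overnight at 37C before the 405/460 nm reading.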
Test [10] is described as follows: qHTS assay to test for compound auto fluorescence at 590 nm (red) in HEK293 cells (AID 720679). Put shortly: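 Autofluorescence equivalency to Rose Bengal sodium, 540/590nm, in HEK293 cells exposed overnight to 23 nL compound per well.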

The structures appear in SMILES notation. A number with no mark means an inactive call. Results filed as inconclusive are left out. Calls of active or inactive are those of the source. Unless noted, calls come from the whole dose curve; as a rule, active = well fitted curve in the direction sought with a large enough effect in the repeat runs; inconclusive = weak or mixed curves; inactive = no such curve, though single readings can be large; an effect the other way counts as inactive or inconclusive.
% is set by controls: 0 for no effect and ±100 for the full control effect.

With `CC(=O)NCc1c(I)c(NC(C)=O)c(I)c(C(=O)O)c1I`, the molecule was called inactive in test [1], in test [3], in [5], in test [7], in test [8] and in test [9]. The outcome in [10] was inactive. Further, the Potency result in test [2], in [4] and in [6] was “inactive” each time.

As to `CCOC(=O)/C=C/c1ccccc1`, the call in [1], in test [3], in test [5], in test [7], in test [8] and in test [9] was inactive. In addition, the call in test [10] was inactive. Further, the Potency result in test [2], in [4] and in [6] was “inactive” each time.

Take `OCCN(CCO)c1cccc(Cl)c1`: the molecule was classed as inactive in [1], in [3], in test [5], in [7], in test [8] and in [9]. Besides, the molecule was called inactive in test [10]. Moreover, the Potency entry in test [2], in test [4] and in test [6] was “inactive” in each case.

`Oc1cn2c(n1)Nc1ccc(Cl)c(Cl)c1C2`: the molecule was classed as inactive in test [1], in test [3], in [5], in test [7], in test [8] and in test [9]. Also, in [10], the molecule was called inactive. Further, the Potency result in test [2], in test [4] and in test [6] was “inactive” each time.

Take `COc1cc(NS(=O)(=O)c2ccc(N)cc2)nc(OC)n1`: the molecule was classed as inactive in test [1], in test [3] and in test [5]. The Potency entry in test [2], in test [4] and in [6] was “inactive” each time. Also, the fluorescence, relative to Rose Bengal in [7] was -0.297% [at 18.6 µM]. Besides, in test [8], the fluorescence, % of fluorescein control was -0.149% [at 18.6 µM]. Also, the fluorescence, % of triamterene in test [9] was 0.216% [at 18.6 µM]. In addition, the fluorescence, % of fluorescent control in test [10] was -0.0598% [at 18.6 µM].

In the case of `Cc1ccc(C=O)cc1C`, the molecule was classed as inactive in test [1], in [3], in [5], in [7], in [8] and in [9]. The molecule was classed as inactive in test [10]. Besides, the Potency result in test [2], in [4] and in test [6] was “inactive” each time.

On to `CCOC(=O)[C@H](CCc1ccccc1)N[C@@H](C)C(=O)N1C(=O)N(C)C[C@H]1C(=O)O`, for which the outcome in [1], in test [3], in test [5], in test [7], in test [8] and in test [9] was inactive. Further, the molecule was classed as inactive in [10]. Also, the Potency entry in [2], in test [4] and in test [6] was “inactive” in each case.

As for `C=C(C)C(=O)OCCN(CC)CC`, the call in test [1], in [3], in [5], in test [7], in [8] and in [9] was inactive. The molecule was called inactive in [10]. Also, the Potency entry in [2], in test [4] and in test [6] was “inactive” each time.

On to `Cc1cccc(C)c1NC(=O)c1ccccc1C(=O)O`, for which the call in test [1], in test [3], in test [5], in [7], in [8] and in test [9] was inactive. Also, in test [10], the molecule was classed as inactive. Also, the Potency entry in [2], in test [4] and in test [6] was “inactive” throughout.

As to `CC(=O)CCCCn1c(=O)c2c(ncn2C)n(C)c1=O`, the molecule was classed as inactive in [1], in test [3] and in test [5]. For the same molecule, the Potency entry in [2], in test [4] and in test [6] was “inactive” throughout. In addition, the fluorescence, relative to Rose Bengal in test [7] was 0.0631% [at 18.6 µM]. For the same molecule, the fluorescence, % of fluorescein control in [8] was -0.15% [at 18.6 µM]. In test [9], the fluorescence, % of triamterene was 0.0666% [at 18.6 µM]. Besides, the fluorescence, % of fluorescent control in test [10] is -0.0868% [at 18.6 µM].

Turning to `Cc1ccccc1OCC(O)CO` (stereo not drawn), the call in test [1], in test [3], in [5], in [7], in test [8] and in test [9] was inactive. For the same molecule, in [10], the call was inactive. In addition, the Potency result in test [2], in test [4] and in test [6] was “inactive” each time.

For `CN(C)C(=O)CNC(=O)Cc1ccccc1`, the molecule was called inactive in test [1], in test [3], in test [5], in test [7], in test [8] and in [9]. Further, the molecule was classed as inactive in [10]. In addition, the Potency entry in [2], in test [4] and in [6] was “inactive” in each case.

Regarding `O=C(CS(=O)Cc1ccco1)NC/C=C\COc1cc(CN2CCCCC2)ccn1` (stereo not drawn), the molecule was called inactive in test [1], in test [3], in test [5], in [7], in test [8] and in [9]. Moreover, in [10], the call was inactive. The Potency entry in [2], in test [4] and in test [6] was “inactive” throughout.

Turning to `CCCCCCOC(=O)CC`, the outcome in [1], in test [3], in test [5], in test [7], in test [8] and in test [9] was inactive. For the same molecule, the molecule was classed as inactive in [10]. Also, the Potency result in test [2], in test [4] and in [6] was “inactive” throughout.

For the molecule `COc1ccc(Br)c(C)c1`, the call in [1], in [3], in test [5], in test [7], in test [8] and in [10] was inactive. The Potency result in test [2], in test [4] and in [6] was “inactive” each time.

Take `CC1(CO)CN(c2ccccc2)NC1=O` (stereo not drawn): the call in [1], in [3], in test [5], in [7], in test [8] and in test [9] was inactive. The molecule was classed as inactive in [10]. In addition, the Potency result in test [2], in test [4] and in [6] was “inactive” each time.

On to `C=CCCCCCCCCCCCC`, for which the outcome in test [1], in test [3], in test [5], in [7], in [8] and in [9] was inactive. Besides, the result in [10] was inactive. Further, the Potency entry in [2], in [4] and in [6] was “inactive” each time.

In the case of `c1ccc2c(c1)ccc1c3ccccc3ccc21`, the outcome in test [1], in [3], in test [5], in test [7], in [8] and in [10] was inactive. In [2], the Potency is 881 nM (active). The Potency result in test [4] and in [6] was “inactive” in each case.

On to `O=C1CCCC(=O)O1`, for which the outcome in test [1], in [3], in [5], in [7], in test [8] and in test [9] was inactive. The call in test [10] was inactive. The Potency result in test [2], in [4] and in test [6] was “inactive” each time.

Regarding `COc1cc(C(=S)N2CCOCC2)cc(OC)c1OC`, the result in [1], in test [3], in [5], in test [7], in test [8] and in [9] was inactive. Besides, in test [10], the outcome was inactive. For the same molecule, the Potency entry in test [2], in test [4] and in test [6] was “inactive” throughout.

In the case of `Cc1cc(NC(=O)C2=C(O)c3ccccc3S(=O)(=O)N2C)no1`, the call in test [1], in test [3], in [5], in [7], in [8] and in test [9] was inactive. Moreover, in test [10], the molecule was classed as inactive. Moreover, the Potency entry in test [2] and in test [4] was “inactive” each time. Further, in [6], the Potency was 2660 nM (active).

Turning to `COC(=O)[C@@H]1[C@H]2C[C@H]3c4[nH]c5ccccc5c4CCN3C[C@@H]2CC[C@@H]1O`, the outcome in test [1], in test [3], in test [5], in [7], in [8] and in [9] was inactive. In [10], the molecule was classed as inactive. The Potency entry in test [2], in test [4] and in [6] was “inactive” in each case.

As for `Cc1nc2n(c(=O)c1CCN1CCC(c3noc4cc(F)ccc34)CC1)CCC[C@H]2O`, the outcome in test [1], in [3], in test [5], in [7], in test [8] and in [9] was inactive. Besides, the call in test [10] was inactive. The Potency result in test [2], in [4] and in test [6] was “inactive” each time.

The record behind these values is PubChem BioAssay (Tox21).
